Among the data in PubChem BioAssay (EPA / NIEHS) are AC50 and outcome values, retold here.

A word on the AC50: it is the concentration giving half of the maximal activity seen.

Results filed as inconclusive are left out. The source made the active and inactive calls. How the source made its calls: active means hit-call score of the fitted dose curve at least 0.9, where 1 is the maximum; inconclusive means response in the unintended direction; inactive means score below 0.9.

Sequence of human Esterase Plasma (ES), BCHE (gene 590) (P06276 whole entry, looked up): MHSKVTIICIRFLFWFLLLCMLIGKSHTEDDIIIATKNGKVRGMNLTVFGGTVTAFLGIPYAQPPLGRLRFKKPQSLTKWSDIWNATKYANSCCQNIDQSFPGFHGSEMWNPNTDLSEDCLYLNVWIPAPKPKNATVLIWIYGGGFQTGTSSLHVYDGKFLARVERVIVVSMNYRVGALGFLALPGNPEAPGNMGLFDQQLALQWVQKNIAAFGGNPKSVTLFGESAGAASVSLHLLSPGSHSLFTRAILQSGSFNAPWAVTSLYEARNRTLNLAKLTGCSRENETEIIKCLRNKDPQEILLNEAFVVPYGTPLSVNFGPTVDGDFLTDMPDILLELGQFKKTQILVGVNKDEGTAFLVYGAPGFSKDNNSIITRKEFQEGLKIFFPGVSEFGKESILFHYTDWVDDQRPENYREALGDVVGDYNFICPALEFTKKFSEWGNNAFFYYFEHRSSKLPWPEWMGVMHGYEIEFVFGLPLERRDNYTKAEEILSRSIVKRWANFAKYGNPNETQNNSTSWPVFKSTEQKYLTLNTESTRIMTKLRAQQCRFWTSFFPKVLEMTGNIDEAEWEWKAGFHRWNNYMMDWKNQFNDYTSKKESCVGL

One test has as its target human Esterase Plasma (ES), BCHE (gene 590) (UniProt P06276). As to the kind of experiment: NVS_ENZ_hES: NovaScreen (NVS) Enzymatic Assay for human Esterase Plasma (ES) (AID 2283157). In a few lines: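 Primary single-concentration screen at 25 uM in duplicate, then concentration-response to a 50 uM top dose. Human plasma esterase activity detected colorimetrically after 0.25 h incubation, with DMSO as baseline.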
Take `CN1CCN(Cc2cc(-c3ccc4[nH]c(=O)oc4c3)co2)[C@@H](c2ccc(F)cc2)C1`: the AC50 was 9.48 µM (active).
As to `CC(C)(C)c1cc(O)c(C(C)(C)C)cc1O`, the call was inactive.
With `Cc1cccc([N+](=O)[O-])c1C`, the result was inactive.
As for `Cc1cc(=O)[nH]c(=S)[nH]1`, the call was inactive.
For the compound `COCCOC[C@H](CC1(C(=O)NC2CCC(C(=O)O)CC2)CCCC1)C(=O)Oc1ccc2c(c1)CCC2` (stereo partly drawn), the result was inactive.
`CCOC(=O)C(C)(C)Oc1ccc(Cl)cc1`: the compound was classed as inactive.
Still for that read-out and setting: for `Cc1ccc(C(C)C)c(O)c1` the value was “inactive”.
Turning to `NC(=O)Cn1c(=O)cc(CCN2CCN(c3nccc4sccc34)CC2)c2ccc(F)cc21`, the concentration at half-maximal activity (AC50) is 13 µM (active).
Turning to `NCC1(Cc2noc(=O)[nH]2)CCCCC1`, the result was inactive.

In another test the target is Glycogen synthase kinase-3 beta (Homo sapiens) (UniProt P49841). The experiment in a line: NVS_ENZ_hGSK3b: NovaScreen (NVS) Enzymatic Assay for human Glycogen Synthase Kinase-3 beta (GSK3b) (AID 2283165). In outline: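 Recombinant enzyme with specific fluorescent substrate, 1 h, product separated by electrophoretic mobility shift. Primary duplicate screen at 25 uM; actives (e.g. 30% inhibition) followed in singleton concentration-response to 50 uM. Signal loss fitted versus DMSO.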
Sequence of Glycogen synthase kinase-3 beta (Homo sapiens) (P49841 whole entry, looked up): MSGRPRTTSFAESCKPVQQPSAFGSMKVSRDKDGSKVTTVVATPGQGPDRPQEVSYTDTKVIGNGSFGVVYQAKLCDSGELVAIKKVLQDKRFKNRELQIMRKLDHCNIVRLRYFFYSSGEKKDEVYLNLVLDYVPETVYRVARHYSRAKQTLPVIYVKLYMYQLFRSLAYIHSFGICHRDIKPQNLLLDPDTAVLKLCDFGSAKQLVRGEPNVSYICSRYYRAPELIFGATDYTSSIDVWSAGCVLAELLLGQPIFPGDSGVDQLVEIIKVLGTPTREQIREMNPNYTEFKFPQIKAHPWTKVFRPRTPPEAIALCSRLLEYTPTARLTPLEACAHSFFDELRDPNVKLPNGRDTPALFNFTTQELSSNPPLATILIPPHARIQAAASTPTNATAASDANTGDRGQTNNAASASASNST
Regarding `CC(C)c1ccc(C(=O)N=C(N)N)cc1S(C)(=O)=O`, the call was inactive.
As to `C=CCOC(=O)c1ccccc1C(=O)OCC=C`, the result was inactive.
Still for that read-out and setting: for `CCCCc1ccc2c(n1)[C@@H](c1ccc(OC)cc1C[C@H](C)C(=O)O)[C@H](C(=O)O)[C@H]2c1ccc2c(c1)OCO2` the value was “inactive”; for `C=CCc1ccc(O)c(OC)c1`, “inactive”.
`CCCc1cc(=O)[nH]c(=S)[nH]1`: the call was inactive.
Turning to `O=[N+]([O-])C(CO)(CO)CO`, the compound was called inactive.
On to `Cc1ccc(N(C)C)cc1`, for which the compound was called inactive.
The same measure, in the same setting: for `CCCCCCCCCCO` the value was “inactive”; for `NC(=O)Cn1c(=O)cc(CCN2CCN(c3nccc4sccc34)CC2)c2ccc(F)cc21`, “inactive”.

A further test concerns the target Collagenase 3 (Homo sapiens) (UniProt P45452). As to the kind of experiment: NVS_ENZ_hMMP13: NovaScreen (NVS) Enzymatic Assay for human Matrix Metalloproteinase-13 (MMP13) (AID 2283182). In a few lines: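 Recombinant MMP13 cleaving fluorescent substrate, cell-free, measured 1 h after dosing. Primary duplicate screen at 25 uM; actives tested in concentration-response up to 50 uM; loss of signal relative to DMSO.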
On to `CN1CCN(Cc2cc(-c3ccc4[nH]c(=O)oc4c3)co2)[C@@H](c2ccc(F)cc2)C1`, for which the AC50 is 7.74 µM (active).
Take `c1cc(-c2ccncc2)ccn1`: the result was inactive.
Regarding `Cc1cccc([N+](=O)[O-])c1C`, the AC50 is 2.06 µM (active).
On to `COCCOC[C@H](CC1(C(=O)NC2CCC(C(=O)O)CC2)CCCC1)C(=O)Oc1ccc2c(c1)CCC2` (stereo partly drawn), for which the AC50 was 17.3 µM (active).
`CN[C@H]1CC[C@@H](c2ccc(Cl)c(Cl)c2)c2ccc(S(N)(=O)=O)cc21`: the AC50 is 2.36 µM (active).

A further test deals with human Matrix Metalloproteinase-7 (MMP7), MMP7 (gene 4316) (UniProt P09237). The experiment in a line: NVS_ENZ_hMMP7: NovaScreen (NVS) Enzymatic Assay for human Matrix Metalloproteinase-7 (MMP7) (AID 2283183). In a few lines: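 Compounds first tested at 25 uM in duplicate, then at up to 50 uM in concentration series if active. Protease activity measured by fluorescence intensity 1 h after dosing, with fitting relative to DMSO.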
Sequence of human Matrix Metalloproteinase-7 (MMP7), MMP7 (gene 4316) (P09237 whole entry, looked up): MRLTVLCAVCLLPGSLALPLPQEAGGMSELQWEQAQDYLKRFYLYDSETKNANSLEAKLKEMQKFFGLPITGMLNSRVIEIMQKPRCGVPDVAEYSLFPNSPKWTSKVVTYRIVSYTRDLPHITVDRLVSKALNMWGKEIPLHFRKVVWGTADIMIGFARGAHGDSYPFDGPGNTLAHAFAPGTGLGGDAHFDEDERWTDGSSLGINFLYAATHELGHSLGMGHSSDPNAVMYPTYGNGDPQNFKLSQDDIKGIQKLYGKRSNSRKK
Take `CC=Cc1ccc(O)c(OC)c1`: the compound was called inactive.
As to `CCCCCCCCCCCC(=O)OC`, the compound was classed as inactive.
On the same count and under the same terms, for `CCCCCCC(=O)OCC` the value was “inactive”; for `CN1CCN(Cc2cc(-c3ccc4[nH]c(=O)oc4c3)co2)[C@@H](c2ccc(F)cc2)C1`, “inactive”; for `C[Si]1(C)O[Si](C)(C)O[Si](C)(C)O[Si](C)(C)O1`, “inactive”.
On to `CC(C)(C)c1cc(O)c(C(C)(C)C)cc1O`, for which the call was inactive.
For `O=[N+]([O-])C(CO)(CO)CO`, the outcome was inactive.
Turning to `OC[C@@H](O)[C@@H](O)[C@H](O)[C@H](O)CO`, the compound was classed as inactive.
Take `Nc1ccc(S(=O)(=O)c2ccc(N)cc2)cc1`: the call was inactive.
In the case of `CN[C@H]1CC[C@@H](c2ccc(Cl)c(Cl)c2)c2ccc(S(N)(=O)=O)cc21`, the call was inactive.
